This note sets out measurements from ChEMBL document CHEMBL3988442, “University of Dundee, Small-Polar-MMV Screening Library” (2021).

Each structure is given as a SMILES string. For some of these results: Potency and affinity values are given separately.

Holding throughout (set-up): scale not given: direction of the effect not stated beside the values
For experiment [1], the target named is Protein translocase subunit SecA (Escherichia coli (strain K12)) (UniProt P10408). The experiment can be described thus: Assay to Identify E. coli SecA ATPase Inhibitors. The format is functional. The following applies: 30 µM.
Protein translocase subunit SecA (Escherichia coli (strain K12)), sequence (P10408 whole entry): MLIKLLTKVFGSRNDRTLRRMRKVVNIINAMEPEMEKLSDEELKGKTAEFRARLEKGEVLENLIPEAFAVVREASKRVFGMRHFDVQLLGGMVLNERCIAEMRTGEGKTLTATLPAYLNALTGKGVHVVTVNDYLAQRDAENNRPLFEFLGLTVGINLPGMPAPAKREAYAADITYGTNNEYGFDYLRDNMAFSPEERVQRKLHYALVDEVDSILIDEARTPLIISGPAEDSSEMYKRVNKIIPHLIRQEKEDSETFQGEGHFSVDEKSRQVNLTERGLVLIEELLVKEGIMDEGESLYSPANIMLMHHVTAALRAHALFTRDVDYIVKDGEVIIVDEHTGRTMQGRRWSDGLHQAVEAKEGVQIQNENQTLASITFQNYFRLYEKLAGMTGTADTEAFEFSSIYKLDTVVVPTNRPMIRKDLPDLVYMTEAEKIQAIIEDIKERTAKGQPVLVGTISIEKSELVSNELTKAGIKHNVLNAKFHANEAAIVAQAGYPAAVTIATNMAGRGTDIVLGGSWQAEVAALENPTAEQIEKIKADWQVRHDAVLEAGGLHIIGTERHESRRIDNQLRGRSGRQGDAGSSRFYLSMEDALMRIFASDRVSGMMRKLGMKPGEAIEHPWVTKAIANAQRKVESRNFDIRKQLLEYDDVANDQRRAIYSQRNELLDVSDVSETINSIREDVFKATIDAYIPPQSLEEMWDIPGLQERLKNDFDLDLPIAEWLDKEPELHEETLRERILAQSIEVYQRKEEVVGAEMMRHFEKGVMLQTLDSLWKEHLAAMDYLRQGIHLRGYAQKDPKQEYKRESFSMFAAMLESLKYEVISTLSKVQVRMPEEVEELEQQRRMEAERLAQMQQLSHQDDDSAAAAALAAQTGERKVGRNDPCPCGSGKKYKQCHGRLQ
Experiment [2] deals with T1, Ubiquitin-activating enzyme e1, putative (Leishmania donovani (strain BPK282A1)) (UniProt E9BSI1).
T1 sequence (whole entry): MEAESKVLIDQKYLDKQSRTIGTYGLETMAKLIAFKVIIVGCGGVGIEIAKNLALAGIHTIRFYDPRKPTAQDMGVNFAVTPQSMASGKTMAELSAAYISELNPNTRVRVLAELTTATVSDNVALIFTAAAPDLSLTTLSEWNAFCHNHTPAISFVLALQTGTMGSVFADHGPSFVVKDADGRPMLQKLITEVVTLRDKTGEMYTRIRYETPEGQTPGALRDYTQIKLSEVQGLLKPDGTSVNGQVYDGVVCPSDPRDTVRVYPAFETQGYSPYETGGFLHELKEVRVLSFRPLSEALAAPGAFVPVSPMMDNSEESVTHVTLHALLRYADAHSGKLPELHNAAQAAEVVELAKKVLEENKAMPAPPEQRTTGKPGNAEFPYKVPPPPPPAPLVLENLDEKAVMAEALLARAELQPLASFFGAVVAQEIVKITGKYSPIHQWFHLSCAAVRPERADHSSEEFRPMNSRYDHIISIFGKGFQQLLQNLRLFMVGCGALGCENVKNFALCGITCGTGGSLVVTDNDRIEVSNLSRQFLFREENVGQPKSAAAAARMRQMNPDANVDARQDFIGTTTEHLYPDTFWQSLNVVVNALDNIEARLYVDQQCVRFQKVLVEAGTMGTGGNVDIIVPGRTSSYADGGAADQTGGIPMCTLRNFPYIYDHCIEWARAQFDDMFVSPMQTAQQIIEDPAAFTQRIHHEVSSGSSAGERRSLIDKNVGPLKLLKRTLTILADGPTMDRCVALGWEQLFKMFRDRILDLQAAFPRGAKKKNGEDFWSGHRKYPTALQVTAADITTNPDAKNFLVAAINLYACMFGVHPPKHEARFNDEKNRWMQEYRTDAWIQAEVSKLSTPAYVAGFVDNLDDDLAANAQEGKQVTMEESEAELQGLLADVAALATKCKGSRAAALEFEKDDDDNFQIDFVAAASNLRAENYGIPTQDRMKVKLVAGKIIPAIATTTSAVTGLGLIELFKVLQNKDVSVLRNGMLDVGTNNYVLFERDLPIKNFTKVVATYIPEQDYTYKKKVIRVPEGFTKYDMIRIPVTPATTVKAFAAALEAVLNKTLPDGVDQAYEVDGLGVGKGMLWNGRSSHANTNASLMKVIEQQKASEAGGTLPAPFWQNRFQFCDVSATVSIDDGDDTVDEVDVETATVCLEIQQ
Description: Leishmania donovani Ubiquitin Activating Enzyme (LdE1). The note with it: 30 µM. The format is functional.

Experiment [3] deals with AMP-activated protein kinase, AMPK (Homo sapiens) (UniProt P54646+O43741+P54619+Q9UGJ0+Q9Y478+Q13131+Q9UGI9). Description: AMP-dependent Kinase enzyme assay. An in vitro enzyme assay that detects ADP turnover that is directly proportional to AMPK activity. This uses naive AMPK that is activated during the assay with MK-8722. The format is functional. The following applies: 30 µM.

Experiment [4] addresses Sialic acid-binding Ig-like lectin 9 (Homo sapiens) (UniProt Q9Y336). The experiment can be described thus: Hs-Siglec9 ALPHAscreen SOP 20170721. The following applies: 10 µM. Background: In Alpha technology, singlet oxygen from a donor bead excites a nearby acceptor bead.
Another experiment relates to Trypanosoma cruzi. Description: Trypanosoma cruzi phosphomannomutase and mannose-1-phosphate guanylyltransferase assay. The format is functional. The note with it: 10 µM.
Experiment [5] concerns the target T2, Arginase-2, mitochondrial (Homo sapiens) (UniProt P78540).
T2 sequence (whole entry): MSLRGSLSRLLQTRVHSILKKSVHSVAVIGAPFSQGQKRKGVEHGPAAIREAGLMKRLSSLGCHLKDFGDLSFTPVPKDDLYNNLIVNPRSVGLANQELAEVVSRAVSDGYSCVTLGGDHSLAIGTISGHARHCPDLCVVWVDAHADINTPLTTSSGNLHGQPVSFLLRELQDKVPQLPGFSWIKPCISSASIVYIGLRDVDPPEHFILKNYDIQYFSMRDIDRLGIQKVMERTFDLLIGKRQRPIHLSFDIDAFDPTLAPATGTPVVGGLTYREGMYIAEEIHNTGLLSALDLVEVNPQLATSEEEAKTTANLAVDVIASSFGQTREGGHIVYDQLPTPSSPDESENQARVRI
The experiment can be described thus: in vitro enzyme assay to detect the production of urea directly proportional to the activity of Arginase II. Note: in the data most compounds retested in dose-response had high values. The note with it: 33.3 µM. The format is functional.

Experiment [6] deals with T3, Proteasome subunit beta (Trypanosoma cruzi) (UniProt O96673).
T3 sequence (whole entry): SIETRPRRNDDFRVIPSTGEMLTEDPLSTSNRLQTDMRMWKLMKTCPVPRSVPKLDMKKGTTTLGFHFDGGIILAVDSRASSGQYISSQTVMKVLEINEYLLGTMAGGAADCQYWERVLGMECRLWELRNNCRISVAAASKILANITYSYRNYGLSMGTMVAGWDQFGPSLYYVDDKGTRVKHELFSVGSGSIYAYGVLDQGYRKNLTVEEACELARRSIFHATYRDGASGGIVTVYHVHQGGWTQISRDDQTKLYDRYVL
The experiment can be described thus: Trypanosoma cruzi proteasome chymotrypsin-like activity (TcProtChymo) assay. Note: in the data most compounds retested in dose-response had high values. The format is functional. The note with it: 9.37 µM.

Another experiment is filed under the species Homo sapiens. Description: To identify inhibition of the IFN signalling (Jak-Stat) pathway via expression of an eGFP reporter gene under the control of an IFN-stimulated response element (ISRE) containing MxA promoter. The format is functional. The note with it: 30 µM.
Experiment [7] has as its target T4, Tyrosyl-tRNA synthetase, putative (Trypanosoma cruzi (strain CL Brener)) (UniProt Q4DSP6).
T4 sequence (whole entry): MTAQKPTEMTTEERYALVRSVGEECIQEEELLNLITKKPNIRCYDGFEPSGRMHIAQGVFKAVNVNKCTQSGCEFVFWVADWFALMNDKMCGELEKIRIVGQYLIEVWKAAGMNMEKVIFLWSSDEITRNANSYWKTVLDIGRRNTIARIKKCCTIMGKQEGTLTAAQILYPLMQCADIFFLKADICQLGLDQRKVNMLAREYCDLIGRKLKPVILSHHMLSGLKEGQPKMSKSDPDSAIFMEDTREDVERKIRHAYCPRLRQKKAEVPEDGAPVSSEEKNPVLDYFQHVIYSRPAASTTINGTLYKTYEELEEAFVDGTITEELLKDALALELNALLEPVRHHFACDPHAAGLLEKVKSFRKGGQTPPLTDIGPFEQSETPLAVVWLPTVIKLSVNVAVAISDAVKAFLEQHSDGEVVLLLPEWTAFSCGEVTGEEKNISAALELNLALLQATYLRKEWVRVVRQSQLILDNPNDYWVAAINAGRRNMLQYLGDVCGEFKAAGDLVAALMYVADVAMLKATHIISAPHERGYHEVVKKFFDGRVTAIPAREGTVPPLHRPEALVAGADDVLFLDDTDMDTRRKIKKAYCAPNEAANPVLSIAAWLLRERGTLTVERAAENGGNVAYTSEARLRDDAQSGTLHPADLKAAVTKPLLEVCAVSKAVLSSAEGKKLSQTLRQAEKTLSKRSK
The experiment can be described thus: Trypanosoma cruzi tyrosyl tRNA synthetase (TcYRS) _High Tyrosine SOP. Note: in the data most compounds retested in dose-response had high values. The format is functional. The note with it: 30 µM.

The target in experiment [8] is T4, Tyrosyl-tRNA synthetase, putative (Trypanosoma cruzi (strain CL Brener)). The experiment can be described thus: Trypanosoma cruzi tyrosyl tRNA synthetase (TcYRS) SOP. The format is functional. The following applies: 30 µM.
In experiment [9] the target is Chromo domain-containing protein 1 (Saccharomyces cerevisiae (strain ATCC 204508 / S288c) (Baker's yeast)) (UniProt P32657). The experiment can be described thus: ScCHD-1 Enzyme Inhibition Assay. Note: in the data most compounds retested in dose-response had high values. The format is functional. The following applies: 30 µM.
Chromo domain-containing protein 1 (Saccharomyces cerevisiae (strain ATCC 204508 / S288c) (Baker's yeast)), sequence (P32657 whole entry, the tested form may be a part): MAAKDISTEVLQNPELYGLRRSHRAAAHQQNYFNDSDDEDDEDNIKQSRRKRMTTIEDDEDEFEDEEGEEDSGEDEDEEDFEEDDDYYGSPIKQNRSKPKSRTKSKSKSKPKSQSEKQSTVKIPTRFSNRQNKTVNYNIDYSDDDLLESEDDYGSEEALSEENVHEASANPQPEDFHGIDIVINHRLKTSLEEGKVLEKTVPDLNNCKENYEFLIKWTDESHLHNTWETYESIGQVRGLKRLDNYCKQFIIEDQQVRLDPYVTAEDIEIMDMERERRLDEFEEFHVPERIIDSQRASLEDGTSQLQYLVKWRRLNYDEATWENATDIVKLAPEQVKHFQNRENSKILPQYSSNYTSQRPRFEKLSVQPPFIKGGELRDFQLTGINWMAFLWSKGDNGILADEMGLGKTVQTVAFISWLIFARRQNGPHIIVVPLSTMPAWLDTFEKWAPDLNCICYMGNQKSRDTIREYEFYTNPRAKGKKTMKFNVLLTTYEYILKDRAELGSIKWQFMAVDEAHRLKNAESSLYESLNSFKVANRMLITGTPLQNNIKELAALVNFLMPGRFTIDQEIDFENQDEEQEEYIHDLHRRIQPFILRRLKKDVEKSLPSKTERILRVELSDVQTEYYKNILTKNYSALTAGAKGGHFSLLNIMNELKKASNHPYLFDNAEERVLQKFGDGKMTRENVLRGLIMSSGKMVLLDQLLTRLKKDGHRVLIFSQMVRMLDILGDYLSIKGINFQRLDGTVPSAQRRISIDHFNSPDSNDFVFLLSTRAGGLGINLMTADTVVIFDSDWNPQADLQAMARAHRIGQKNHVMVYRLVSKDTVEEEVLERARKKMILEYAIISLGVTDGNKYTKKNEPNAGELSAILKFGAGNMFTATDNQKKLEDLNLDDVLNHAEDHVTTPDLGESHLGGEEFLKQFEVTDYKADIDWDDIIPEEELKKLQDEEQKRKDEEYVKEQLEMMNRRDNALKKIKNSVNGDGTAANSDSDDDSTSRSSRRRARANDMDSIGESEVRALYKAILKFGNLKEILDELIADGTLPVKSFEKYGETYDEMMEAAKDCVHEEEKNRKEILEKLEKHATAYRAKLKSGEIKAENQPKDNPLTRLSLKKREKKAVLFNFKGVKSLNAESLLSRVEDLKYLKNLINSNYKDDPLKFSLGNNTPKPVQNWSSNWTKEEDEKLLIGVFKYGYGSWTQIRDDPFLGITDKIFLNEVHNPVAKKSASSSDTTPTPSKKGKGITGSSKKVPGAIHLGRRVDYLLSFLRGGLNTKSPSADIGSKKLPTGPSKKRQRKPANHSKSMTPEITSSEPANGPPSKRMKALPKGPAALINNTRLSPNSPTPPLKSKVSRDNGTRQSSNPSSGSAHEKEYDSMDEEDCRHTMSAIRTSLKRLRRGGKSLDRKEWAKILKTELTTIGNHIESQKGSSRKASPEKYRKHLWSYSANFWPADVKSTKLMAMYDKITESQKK

Sialic acid-binding Ig-like lectin 9 (Homo sapiens), sequence (Q9Y336 whole entry): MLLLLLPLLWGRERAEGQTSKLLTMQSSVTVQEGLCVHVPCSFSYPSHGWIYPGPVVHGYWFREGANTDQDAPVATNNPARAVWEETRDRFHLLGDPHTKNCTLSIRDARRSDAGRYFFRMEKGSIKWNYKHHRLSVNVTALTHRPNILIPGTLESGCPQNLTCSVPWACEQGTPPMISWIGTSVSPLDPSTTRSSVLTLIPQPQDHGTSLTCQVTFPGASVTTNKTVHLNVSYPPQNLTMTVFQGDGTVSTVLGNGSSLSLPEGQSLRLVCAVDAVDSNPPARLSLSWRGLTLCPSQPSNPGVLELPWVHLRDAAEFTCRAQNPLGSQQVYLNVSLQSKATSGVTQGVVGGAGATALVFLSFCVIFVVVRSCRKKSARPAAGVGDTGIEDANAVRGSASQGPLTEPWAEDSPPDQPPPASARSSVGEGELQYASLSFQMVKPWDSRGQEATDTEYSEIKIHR

As to `Cc1ccc(N2CC3(COCCN(Cc4nccs4)C3)OCC2=O)s1` (stereo unspecified), the Percent Effect is 4.24% in [1]; 7.79% in experiment [2]; -1.49% in experiment [3]; -11.2% in [4]; -7.59% with Trypanosoma cruzi; 9.68% in [5]. The Percent Effect in experiment [6] is 17.8%; in the experiment filed under Homo sapiens, 8.7%; in [7] it was 3.17%; in [8], 8.97%; in [9], -11.1%.
On to `O=C(CCc1ccsc1)NCC1CCN(c2ccccc2)C1` (stereo unspecified), for which the Percent Effect in experiment [1] is 0.538%; in [2], -6.94%; in experiment [3] it was -4.41%; in [4], -4.12%; in the experiment with Trypanosoma cruzi, -6.51%; in experiment [5] it was 5.3%. For the same compound, the Percent Effect in experiment [6] was 18.4%; in the experiment filed under Homo sapiens it was 9.93%; in [7], 6.32%; in experiment [8], 7.69%; in [9], -1.39%.
For `O=C(NCCOc1ccc(F)c(F)c1)NCc1cccc(CO)c1`, the Percent Effect in [1] is -2.53%; in [2], 2.7%; in experiment [3], 1.53%; in experiment [4] it was 4.96%; in the experiment on Trypanosoma cruzi, 1.16%; in [5], -2.38%. The Percent Effect was 15.2% in experiment [6]; 19.7% in the experiment listed under Homo sapiens; -0.529% in experiment [7]; 7.32% in [8]; -4.04% in experiment [9].
In the case of `COc1ccc(-c2csc(N)c2C#N)cc1OC`, the Percent Effect in experiment [1] was -2.5%; in experiment [2], 6.67%; in experiment [3], -9.01%; in experiment [4] it was 5.81%; in the experiment with Trypanosoma cruzi, 4.91%; in [5] it was -6.16%. The Percent Effect in experiment [6] was 7.02%; in the experiment listed under Homo sapiens, 12.1%; in experiment [7], 1.06%; in experiment [8], 0%; in [9], -1.98%.
Consider `O=C(NCC(=O)N1CCCCC1)c1ccc(Cl)cc1I`, for which the Percent Effect in experiment [1] was -0.681%; in experiment [2], 5.41%; in experiment [3], -6.27%; in [4] it was 3.75%; with Trypanosoma cruzi it was 8.49%; in experiment [5], 0%. The Percent Effect is 10.5% in experiment [6]; 13.7% in the experiment listed under Homo sapiens; 2.65% in [7]; 12.2% in [8]; -1.27% in experiment [9].
For the compound `CCCc1nc(CN2CCCC(Cn3cncn3)C2)no1` (stereo unspecified), the Percent Effect is -6.43% in [1]; -1.27% in experiment [2]; 0.957% in [3]; -0.585% in experiment [4]; 0.718% with Trypanosoma cruzi; 0.215% in experiment [5]. The Percent Effect in experiment [6] was 2.06%; in the experiment filed under Homo sapiens it was 4.36%; in [7], 5.21%; in experiment [8], 15.2%; in experiment [9], -25.2%.
With `COCc1noc(C2(c3ccc(OC)cc3)CCOCC2)n1`, the Percent Effect was -3.44% in experiment [1]; 5.41% in [2]; 0.468% in [3]; 6.74% in [4]; -0.386% in the experiment on Trypanosoma cruzi; 2.86% in [5]. In addition, the Percent Effect was 14.1% in experiment [6]; 9.88% in the experiment listed under Homo sapiens; 3.7% in experiment [7]; 17.1% in experiment [8]; -2.16% in experiment [9].
Consider `O=C1CC2(CCCCC2)CC(=O)N1CC(O)COCc1ccc(Cl)cc1` (stereo unspecified), for which the Percent Effect in [1] is -4.15%; in experiment [2], -10.8%; in [3], -0.127%; in [4], -2.3%; in the experiment with Trypanosoma cruzi, -1.66%; in experiment [5], -0.744%. The Percent Effect in experiment [6] is -2.66%; in the experiment listed under Homo sapiens, 2.65%; in experiment [7] it was -2.15%; in experiment [8], -6.17%; in [9], 6.87%.
With `CN(CCCNC(=O)N1CCCC1c1ccsc1)c1ccccn1` (stereo unspecified), the Percent Effect in [1] was -0.565%; in experiment [2], 28.6%; in experiment [3], -13.6%; in [4] it was -0.894%; in the experiment on Trypanosoma cruzi it was 1.5%; in experiment [5] it was 3.92%. In addition, the Percent Effect in experiment [6] was 12.5%; in the experiment listed under Homo sapiens, 25.5%; in experiment [7] it was 9.71%; in experiment [8], 19.5%; in experiment [9], -10.5%.
As for `COc1ccc(CN2CCC(O)CC2)c(OC)c1`, the Percent Effect was -2.06% in [1]; 0% in [2]; -1.5% in [3]; 2.82% in experiment [4]; 1.93% in the experiment on Trypanosoma cruzi; -1.91% in [5]. Also, the Percent Effect in [6] was 4.83%; in the experiment filed under Homo sapiens it was 13.4%; in [7], 2.65%; in [8], 9.76%; in [9], -0.716%.
For the compound `Cc1noc(C)c1C(=O)NCC(c1ccc(F)cc1)N(C)C` (stereo unspecified), the Percent Effect is -3.62% in [1]; 8.11% in experiment [2]; 1.69% in experiment [3]; -12.4% in [4]; -3.25% in the experiment on Trypanosoma cruzi; 0.924% in experiment [5]. The Percent Effect was 0.898% in experiment [6]; 16.5% in the experiment filed under Homo sapiens; 5.94% in experiment [7]; 13.4% in experiment [8]; 0.216% in experiment [9].
